Compounds without any hit were thinned out: in the full panel of roughly 79,000, 15% have a hit. A number with no mark means an inactive call. Active and inactive are the calls of the source. No stated cut-off is given here; in the data, active means growth inhibition above about 70%; inactive means the rest.
Experiments:
[1] = NCI Yeast Anticancer Drug Screen. Data for the rad50 strain (AID 155);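 further: 0% = growth of vehicle-only cultures of the same strain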; details: S. cerevisiae rad50 strain growth inhibition, active compounds read high
In short: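 Readout: growth inhibition relative to vehicle-treated cultures. Compound exposure was carried out in a genetically defined yeast strain deficient in DNA damage repair.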

[2] = NCI Yeast Anticancer Drug Screen. Data for the mec2-1 strain (AID 157); details: S. cerevisiae mec2-1 strain, active compounds read high
In short: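 Readout is yeast growth inhibition, normalised to vehicle-treated controls, in the mec2-1 strain exposed to compound.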

[3] = NCI Yeast Anticancer Drug Screen. Data for the sgs1 mgt1 strain (AID 161);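 further: 0% = growth of cultures given vehicle only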; details: S. cerevisiae sgs1 mgt1 strain, active compounds read high
In short: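 Growth of a repair-deficient yeast mutant was monitored after compound treatment and expressed as inhibition relative to vehicle-treated cultures.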

[4] = NCI Yeast Anticancer Drug Screen. Data for the cln2 rad14 strain (AID 165);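 further: 0% = growth equal to vehicle treated cultures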; details: S. cerevisiae cln2 rad14 strain, active compounds read high
In short: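 Relative to vehicle controls, growth inhibition of compound-treated cln2 rad14 yeast was recorded.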

[5] = NCI Yeast Anticancer Drug Screen. Data for the bub3 strain (AID 167); details: S. cerevisiae bub3 mutant strain, active compounds read high
In short: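 Readout: yeast growth inhibition, expressed relative to vehicle-only wells. The test organism is a mutant strain from a panel with lesions in DNA repair or checkpoint genes.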

[6] = NCI Yeast Anticancer Drug Screen. Data for the mlh1 rad18 strain (AID 175); details: S. cerevisiae mlh1 rad18 strain growth inhibition, active compounds read high
In short: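 Test agents were incubated with a yeast strain of defined genotype (DNA damage repair defect). Inhibition of growth was derived by comparison with vehicle-exposed cultures.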

[7] = at 5.0 µM (retest, dose inferred, filed as 0.5)
[8] = at 50.0 µM (retest, dose inferred, filed as 5.0)

| SMILES | growth inhibition [1, 7] | growth inhibition [1, 8] | growth inhibition ([1]; at 50.0 µM) | growth inhibition [2, 7] | growth inhibition [2, 8] | growth inhibition ([2]; at 50.0 µM) | growth inhibition [3, 7] | growth inhibition [3, 8] | growth inhibition ([3]; at 50.0 µM) | growth inhibition [4, 7] | growth inhibition [4, 8] | growth inhibition ([4]; at 50.0 µM) | growth inhibition [5, 7] | growth inhibition [5, 8] | growth inhibition ([5]; at 50.0 µM) | growth inhibition [6, 7] | growth inhibition [6, 8] | growth inhibition ([6]; at 50.0 µM) |
| --- | --- | --- | --- | --- | --- | --- | --- | --- | --- | --- | --- | --- | --- | --- | --- | --- | --- | --- |
| CCCCC(CC)COP(=O)(OCC(CC)CCCC)OCC(CC)CCCC (configuration not stated) | 0% | 7% | 15.8% | 13% | -7% | 10.6% | 9% | 18% | -2.85% | 0% | -3% | 0.85% | -5% | -11% | -6.75% | -4% | -12% | 29.1% |
| O=c1c2ccccc2ncn1Cc1ccccc1[N+](=O)[O-] | -2% | 14% | -31.8% | -2% | 7% | -9.1% | 0% | 23% | -7% | -11% | -17% | 73.3% (active) | -1% | 42% | 26.2% | 0% | 18% | -6.15% |
| c1ccc(Cn2nnnc2-c2ccccc2)cc1 | -151% | -125% | 23.8% | -53% | -43% | 43.5% | -66% | -61% | 1.75% | -55% | -33% | 80.5% (active) | -70% | -57% | 5.45% | -147% | -89% | 14.3% |
| CN(Cc1cc(Cl)cc(Cl)c1O)Cc1c(O)ccc2ccccc12 | 31% | 100% (active) | 98.5% (active) | 14% | 100% (active) | 98.3% (active) | 10% | 99% (active) | 98.7% (active) | -34% | 99% (active) | 98.1% (active) | -11% | 100% (active) | 98.6% (active) | 12% | 99% (active) | 98.5% (active) |

Source: PubChem BioAssay (NCI)
